# Screening data from PubChem.
# Sfp inh = blocks B. subtilis Sfp PPTase activity; Biochemical Sfp PPTase activity, qHTS; Potency, µM, inactives show largest response in the series, negative = inhibition, actives largely listed as inhibitors; 310,000 tested, 3.5% active; AID 1490;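 note: the enzyme is Sfp with the accession as filed and its product quenches rhodamine fluorescence; potency is the fitted concentration of half-maximal effect; 0% = enzyme reaction without inhibitor and -100% = no enzyme wells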
#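 Buffer: 50 mM Hepes-Na pH 7.6, 10 mM MgCl2, 0.01% Nonidet P-40, 0.01% BSA. Enzyme 15 nM, pre-exposed to compound 15 min; substrates then added and fluorescence change tracked over 30 min.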
# Tau fibril FP = inhibitors of human tau fibril formation | K18 P301L tau heparin fibrillization, Alexa594 FP, 6 h | P10636 | Potency, µM (titrated, usually from 57.7 µM), for inactives: at the highest dose activity, negative = inhibition, usual class: inhibitors | 280,000 tested, 0.39% active; note: potency is the fitted concentration of half-maximal effect; nearly all actives have a fitted effect of over 55% in size
# Target sequence (P10636 561-689 P618L limits assumed): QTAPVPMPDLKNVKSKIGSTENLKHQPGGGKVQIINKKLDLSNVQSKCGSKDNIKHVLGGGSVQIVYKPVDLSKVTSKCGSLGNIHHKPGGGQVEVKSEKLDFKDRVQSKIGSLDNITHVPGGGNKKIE
#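 Read-out: fluorescence polarization of Alexa 594-labeled tau (0.24 uM), 555 nm excitation, 632 nm emission. Mixtures held 15 uM unlabeled K18 P301L, compound and 20 uM heparin, pH 7 acetate buffer, incubated 6 hr at 37 C.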
# Tau fibril ThT = inhibitors of human tau fibril formation, thioflavin T binding | recombinant tau K18 P301L, heparin-induced fibrillization, ThT fluorescence | Potency, µM (doses to about 57.4 µM), inactives show at the top dose activity, negative = inhibition, hits mostly inhibitors | 270,000 tested, 2.1% active | AID 1460; note: potency is the fitted concentration of half-maximal effect; nearly all actives have a fitted effect of over 55% in size
#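 ThT emission at 510 nm, taken 1 hr after adding 30 uM dye, quantifies aggregates formed when 20 uM heparin acts on human tau K18 P301L for 6 hr at 37 C.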
# FBPA coupling cs = inhibits coupling enzyme system, counter-screen for aldolase hits | coupling enzyme system counterscreen, AmpLite Red fluorescence | activity change, negative = inhibition, % at 58.2 µM, hits read low | 290,000 tested, 0.67% active; in the data active = activity change below about -30%
#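 Compounds tested against the coupling enzymes alone at 57.5 uM final; readout was AmpLite Red fluorescence (525/598 nm) after 20 min at RT.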
# Tau fluor counter = counter-screen for tau fibril formation inhibitors | Potency, µM (top dose mostly 57.7 µM), without a hit: at the top dose activity change, negative = decrease | tau K18 P301L (four-repeat tau fragment) Alexa594 fluorescence, heparin fibrillization | AID 1463 | 280,000 tested, 0.93% active; note: potency is the fitted concentration of half-maximal effect; nearly all actives have a fitted effect of over 55% in size
#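 Human K18 P301L tau (15 uM unlabeled plus 0.24 uM Alexa 594-labeled, final) in 100 mM sodium acetate pH 7 was mixed with compound and 20 uM heparin and incubated 6 hr at 37 C.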
# Starred values were filed as active, the others as inactive; ? = inconclusive; · = no result given; [ ] = another dose, or the depositor's remark. An excerpt weighted towards active compounds, which were near 5.2% of everything screened. Unless noted, calls come from the whole dose curve; as a rule, active = well fitted curve in the direction sought with a large enough effect; inconclusive = small, poorly fitted or top-dose-only effect, or another doubt; inactive = no such curve, though single readings can be large; an effect the other way counts as inactive or inconclusive. Unless noted, % is set by controls: 0 for no effect and ±100 for the full control effect.
SMILES,Sfp inh,Tau fibril FP,Tau fibril ThT,FBPA coupling cs,Tau fluor counter
Cc1nc(CC(=O)Nc2ccc(N(C)C)cc2)cs1,·,2%,?,·,-3%
CCOc1ccc2[nH]c(=O)c(CN(CCO)C(c3nnnn3C3CCCCC3)C(C)C)cc2c1 (stereo not drawn),89µM*,1%,-11%,-2,3%
COc1ccc(-n2nc(C(=O)Nc3ccc(C)cn3)c3c4ccccc4n(C)c3c2=O)cc1Cl,·,-9%,5%,·,0%
COc1cccc(-n2c(SCC(N)=O)nc3c([nH]c4ccccc43)c2=O)c1,20µM*,3%,-17%,0,-7%
CCOC(=O)Cc1csc(SCn2nnc3ccccc3c2=O)n1,-5%,5%,-11%,-2,-8%
Cc1ccc(CNc2ccc(N3CCOCC3)cc2)s1,-12%,8%,?,0,-25%
COC(=O)c1cc2oc3ccccc3c2n1CC(=O)Nc1ccc(C)cc1C,·,-2%,-9%,·,-4%
CSc1ccc(CNC(=O)Cc2csc3ccccc23)cc1,·,-8%,1%,·,-12%
Cc1cc(C)cc(OCC(=O)Nc2ccc(N3CCCC3)cc2)c1,56µM*,10%,?,-2,?
CC(C)Oc1ccc(CNC(=O)c2sc3ncccc3c2-n2cccc2)cc1,·,-6%,2%,·,2%
O=C1C=CC(=O)N1Cc1ccccc1,18µM*,·,·,5,·
COc1ccc(NC(=O)Cc2cccc(F)c2)cc1S(=O)(=O)Nc1ccccc1Cl,18%,?,·,0,14µM*[quencher]
CN(C)c1ccc(C(=C2C=CC(=[N+](C)C)C=C2)c2ccccc2)cc1,50µM*,·,·,-19,·
CCOc1ccc(NC(=O)C(CC)n2c(=O)c(-c3ccccc3NC(C)=O)nc3ccccc32)cc1 (stereo not drawn),·,2%,-13%,·,-13%
CCc1ccc2oc(-c3cc(N)ccc3O)nc2c1,-16%,11%,?,-8,?
O=C(c1ccco1)N1CCC2(CCN(Cc3nccs3)CC2)CC1,21%,·,·,1,·
CCN=C(Nc1ccc2c(c1)OCO2)SC1CC(=O)N(c2ccccc2F)C1=O (stereo not drawn),-13%,-11%,-4%,-6,-24%
Fc1ccc(N=c2ssnc2Cl)c(F)c1,14µM*,?,14µM*,1,-15%
CO/C=C\C=C/c1nnn(-c2ccc(Cl)cc2)n1,4.5µM*,8%,-15%,5,12%
CC(=O)Nc1ccc(-c2csc(Nc3ccc(S(N)(=O)=O)cc3)n2)cc1,17%,9%,?,-3,-16%
Cc1ccccc1N(CC(=O)NCCSCc1ccco1)S(C)(=O)=O,20µM*,-9%,-16%,2,-6%
COC(=O)c1c(Oc2ccc(Br)cc2)nnc(-c2ccccc2)c1-c1ccccc1,·,-9%,-11%,·,-19%
COc1ccc(C(C)C)cc1S(=O)(=O)NCCc1c(C)[nH]c2ccc(C)cc12,·,?,?,·,10µM*[quencher]
Cc1c(NC(=S)/C=C2\N(C)c3ccccc3C2(C)C)c(=O)n(-c2ccccc2)n1C,50µM*,11%,?,·,20%
CC(C)(C)NC(=O)N1CCC(C(=O)O)CC1,·,2%,6%,·,10%
SMILES,Sfp inh,Tau fibril FP,Tau fibril ThT,FBPA coupling cs,Tau fluor counter
COc1ccc(-n2nc(C(=O)c3cccs3)cc(-c3nc4ccccc4[nH]3)c2=N)cc1,26%,-3%,4µM*,4,?
CC1(C)[C@@H]2CC[C@@]1(C)C(=O)C2,-8%,-3%,3%,-1,-1%
COc1cc(C(=O)Nc2ccc3nc(SCc4ccccc4)sc3c2)cc(OC)c1OC,·,?,-10%,·,?
CC(=O)O[C@]1(C(C)=O)CC[C@@H]2[C@@H]3C=C(Cl)C4=CC(=O)[C@H]5C[C@@H]5[C@]4(C)[C@H]3CC[C@]21C,10%,·,·,0,·
CN1CCN(c2ccnc(-c3cccnc3)n2)CC1,7%,·,·,0,·
CCOC(=O)c1cccc(NC(=O)c2cnc3sc(N4CCOCC4)nn3c2=O)c1,·,4%,-6%,·,-3%
CCc1ccc(-c2[nH]c3c(c2-c2sc(C)c(C(=O)OC)c2O)c(=O)n(C)c(=O)n3C)cc1,·,5%,-2%,·,-6%
Cc1ccc(S(=O)(=O)Oc2cccc(/C=N/Nc3ccc(C(=O)O)cc3)c2)cc1,13%,7%,-23%,-41*,?
Cc1cc(O)c(/C=N/Nc2ccc(F)cc2)c(=O)o1,79µM*,-6%,-17%,2,-10%
Cc1ccc2c(=O)cc(C(=O)Nc3nc4ccc(Cl)cc4s3)oc2c1,·,?,?,·,-18%
Cc1ccc(CC(=O)Nc2ccc(F)c([N+](=O)[O-])c2)cc1C,16%,7%,-8%,-3,-29%
CCCC[C@H](NC(=O)[C@H](CO)NC(=O)[C@H](Cc1ccc(O)cc1)NC(=O)[C@H](CO)NC(C)=O)C(=O)N[C@@H](CCC(=O)O)C(=O)N[C@@H](Cc1cnc[nH]1)C(=O)N[C@H](Cc1ccccc1)C(=O)N[C@@H](CCCNC(=N)N)C(=O)N[C@@H](Cc1c[nH]c2ccccc12)C(=O)NCC(=O)N[C@@H](CCCCN)C(=O)N1CCC[C@H]1C(=O)N[C@H](C(N)=O)C(C)C,13%,·,·,0,·
